From PubChem BioAssay
TIM10 inh = inhibits growth of TIM10 yeast strain. inhibition, % at 10 µM. AID 463195. S. cerevisiae TIM10 strain growth, BacTiter-Glo luminescence, 24 h. 330,000 compounds, 1.4% hits;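 active = inhibition of 40% or more at the single tested concentration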;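 also: wild-type TIM10 isogenic control strain grown at permissive 25 °C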
tim10-1 inh = tim10-1 yeast growth inhibition; S. cerevisiae tim10-1 ts strain growth, BacTiter-Glo, 24 h; inhibition, % at 20 µM; 330,000 compounds, 2.2% hits; AID 463190;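 active = inhibition of at least 40%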;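 also: mutant grown at 25 °C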
tim23-1 inh = inhibits growth of tim23-1 mutant yeast. S. cerevisiae tim23-1 growth, BacTiter-Glo luminescence, 24 h. inhibition, % at 20 µM. 330,000 compounds, 1.3% hits. AID 463212;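 active = growth inhibition of the mutant yeast at or above 50%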;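 also: temperature-sensitive mutant grown at 25 °C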
PfHsp90 set2 = growth inhibition of yeast expressing Plasmodium Hsp90; S. cerevisiae expressing PfHsp90, BacTiter-Glo ATP, 48 h; yeast lacking PDR1 and PDR3 efflux regulators; inhibition, % at 9.4 µM; 310,000 compounds, 0.32% hits;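 active = every replicate shows inhibition above about 80%, whatever the replicate mean, limit read from the data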
ATG4B inh = blocks human ATG4B protease cleavage of LC3 substrate; Q9Y4P1; ATG4B cleavage of LC3-PLA2, NBD-HPC fluorescence, 1 h; inhibition, % at 8.33 µM; 340,000 compounds, 0.51% hits; AID 504462; in the data active = inhibition above about 40%
Target sequence (Q9Y4P1 whole entry, looked up): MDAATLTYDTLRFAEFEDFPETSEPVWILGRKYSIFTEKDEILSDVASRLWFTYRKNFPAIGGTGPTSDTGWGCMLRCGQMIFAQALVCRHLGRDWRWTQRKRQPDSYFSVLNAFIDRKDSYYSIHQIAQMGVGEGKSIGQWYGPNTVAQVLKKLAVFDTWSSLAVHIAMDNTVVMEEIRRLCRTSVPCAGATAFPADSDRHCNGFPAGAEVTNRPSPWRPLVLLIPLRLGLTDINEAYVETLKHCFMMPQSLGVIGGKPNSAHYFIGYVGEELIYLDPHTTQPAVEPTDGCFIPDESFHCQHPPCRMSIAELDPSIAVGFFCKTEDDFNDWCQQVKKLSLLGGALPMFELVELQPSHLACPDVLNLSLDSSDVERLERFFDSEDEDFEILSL
SKKanGAS inh = SKKanGAS growth inhibition; S. pyogenes SKKanGAS, kanamycin growth, BacTiter-Glo, 6 h; inhibition, % at 7.5 µM; 300,000 compounds, 1.3% hits;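 active = mean replicate score, as percent of positive control median, at least 50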;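 also: strain carries kanamycin resistance gene driven by streptokinase promoter and grows in 40 µg/ml kanamycin; loss of luminescence reflects streptokinase promoter inhibition or plain growth inhibition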
tim10-1 confirm = tim10-1 yeast growth inhibition, confirmed; shares compounds with tim10-1 inh; S. cerevisiae tim10-1 ts strain growth, BacTiter-Glo, 24 h; inhibition, % at 20 µM; 7,400 compounds, 56% hits;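 active = inhibition of yeast growth at or above a set limit in either of two repeat tests at 20 µM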;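 also: tim10-1 mutant grown at permissive 25 °C to find synthetic lethal compounds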
Of the large screens only hits and unclear results are named; the others gave an inactive call (follow-up assays come after a bar, where shown). This is a sample that favours compounds with a hit; in the whole collection about 4.7% have one here.

Cc1ccc(-c2nn(CCC#N)cc2C=C(C#N)C#N)cc1	tim10-1 inh 45 | tim10-1 confirm inactive
Cc1sc2nc(SCC(=O)Nc3ccc(S(=O)(=O)NCCCC(=O)O)cc3)[nH]c(=O)c2c1C	none
CCn1c(=O)n(CC)c2cc(N3CCCC3)c(NC(=O)c3cccc(OC)c3)cc21	tim10-1 inh 47 | tim10-1 confirm inactive
CCc1cc2c(C)cc(=O)oc2cc1OC(=O)C1CCCN1C(=O)OC(C)(C)C (stereo not given)	tim10-1 inh 46 (no result: PfHsp90 set2) | tim10-1 confirm inactive
Cc1ccc(-c2nnc(N3CCC(C)CC3)c3ccccc23)cc1C	none
O=C(NC1CCN(S(=O)(=O)c2ccc(F)cc2)CC1)c1ccc(F)cc1	none
Cc1ccc(/C=C/C(=O)N2CC(C)CC(C)C2)o1 (stereo not given)	tim10-1 inh 43.4 (no result: PfHsp90 set2) | tim10-1 confirm inactive
O=C(Nc1cccnc1)OC1CCCCC1	tim10-1 inh 43 (no result: PfHsp90 set2) | tim10-1 confirm inactive
COc1ccc(/C=C\C(=O)O[C@@H]2C(O)C(O[C@@H]3OC(C)[C@H](O[C@@H]4OCC(O[C@H]5O[C@H](CO)[C@@H](O)C(O)C5O)C(O)C4O)C(O)C3O)[C@H](OC(=O)[C@]34CCC(C)(C)C[C@@H]3C3=CCC5[C@@]6(C)CC(O)C(O[C@@H]7OC(CO)C(O)[C@H](O)[C@H]7O)[C@@](C)(C(=O)O)C6CC[C@@]5(C)[C@]3(CO)CC4)O[C@H]2C)cc1 (stereo not given in full)	tim10-1 inh 48, PfHsp90 set2 108 (no result: SKKanGAS inh) | tim10-1 confirm 38
C=CCNC(=S)Nc1cccc([N+](=O)[O-])c1	none
CCCn1c(=O)c(C(=O)Nc2cccc(C)n2)c(O)c2ccccc21	none
Cc1nonc1OCCn1c([N+](=O)[O-])cnc1C	none
CCCCN1CC(COCc2ccccc2)Oc2cccc(Oc3ccccc3)c2S1(=O)=O (stereo not given)	none (no result: TIM10 inh, tim10-1 inh, tim23-1 inh, SKKanGAS inh)
COc1ccc(N2CCN(C(=O)NC34CC5CC(CC(C5)C3)C4)CC2)cc1	tim10-1 inh 47.8 | tim10-1 confirm inactive
Nc1c2c(nc3ccc(Br)cc13)N(c1ccccc1)CC2	none (no result: SKKanGAS inh)
O=[N+]([O-])c1ccccc1Oc1ccc(C(F)(F)F)cn1	none
Cc1ccc(/C=N/NC(=O)CSCc2ccc(Cl)cc2)cc1	tim10-1 inh 40 | tim10-1 confirm inactive
C=CC[n+]1c(C)csc1Nc1ccc(C(=O)O)cc1	none
O=c1[nH]c(CN2CCN(S(=O)(=O)c3ccc(Cl)cc3)CC2)nc2cc(Cl)ccc12	tim10-1 inh 48 | tim10-1 confirm 31
Cc1cc(NCCCN2CCOCC2)n2nc(C)c(-c3ccccc3)c2n1	none
Cc1nn(C(C)(C)C)c(C)c1/C=N/OC(=O)Nc1ccc(Cl)cc1	tim10-1 inh 42.5 | tim10-1 confirm inactive
O=C(CC(Sc1ccc(Br)cc1)C(=O)O)c1ccc(F)cc1 (stereo not given)	tim10-1 inh 42 | tim10-1 confirm inactive
CCn1c(-c2ccccc2)c(C(=O)CC#N)c2ccccc21	tim10-1 inh 42 | tim10-1 confirm 30
O=C(Nc1ccc(N2CCN(C(=O)c3ccco3)CC2)c(Cl)c1)c1cccnc1	none
Nc1ccccc1C(=O)/C=C/c1ccc2c(c1)OCO2	tim10-1 inh 44 | tim10-1 confirm 39
COC(=O)c1cccc2c1-c1ccccc1/C2=N\NC(N)=O	tim10-1 inh 40 | tim10-1 confirm inactive
COc1ccc(C(=S)NCS(=O)(=O)c2ccc(C)cc2)cc1	tim10-1 inh 40 | tim10-1 confirm inactive
CN(C)S(=O)(=O)N1CCC(Oc2ccc(C(=O)NC3Cc4ccccc4C3)cc2)CC1	tim10-1 inh 44.3 | tim10-1 confirm inactive
O=C(COC(=O)c1cncc(Br)c1)NC1CCCCC1	none
Cc1ccc(C(=O)N/C(=C\c2cccnc2)c2nc3ccccc3[nH]2)cc1	none
COc1cccc(NC(=O)Nc2ccc3c(c2)OCO3)c1	none
CCOC(=O)Cc1csc(NC(=O)c2c(-c3c(F)cccc3Cl)noc2C)n1	none
Cc1cc(N2CCN(c3ccccc3Cl)CC2)n2cc(-c3ccccc3)nc2n1	tim10-1 inh 41.5, SKKanGAS inh inconclusive | tim10-1 confirm 48.8
CCOC(=O)C1=NN(c2ccccc2)C(=O)/C1=C\c1ccc(N(C)C)cc1	tim10-1 inh 40 | tim10-1 confirm inactive
O=C1c2ccccc2C(Nc2ccc3c(c2)OCCO3)N1Cc1ccccc1 (stereo not given)	none | tim10-1 confirm inactive
COc1ccc(OC)c(NC(=O)c2cccc3c2C(=O)N(C2CCCCC2)C3)c1	tim10-1 inh 54 | tim10-1 confirm inactive
N/C(=N\OC(=O)Cc1ccc([N+](=O)[O-])cc1)c1cccc(Br)c1	tim10-1 inh 58.0 (no result: PfHsp90 set2) | tim10-1 confirm 50.0
CCN(CC)S(=O)(=O)c1ccc(NCC2COc3ccccc3O2)c([N+](=O)[O-])c1 (stereo not given)	none
Cc1nc2c3ccccc3nc(NNC(=O)CCC(=O)NCCC(C)C)n2n1	none
COc1ccc(C)cc1N(C(=O)c1ccc(C#N)cc1)C1=NC(C)(C)CS1	none | tim10-1 confirm inactive
Cc1onc(-c2ccccc2)c1C(=O)N(Cc1ccccn1)Cc1ccccn1	none
CNC(=O)CSc1nc(N)c2c3c(sc2n1)CCC3	none (no result: SKKanGAS inh)
N#Cc1ccccc1CSc1nc2ccsc2c(=O)n1Cc1ccccn1	none
Cc1ccc(NC(=O)Nc2cccnc2)cc1NC(=O)Nc1cccnc1	none
Cc1ccc(Cl)cc1N1CCN(C(=O)C2(S(=O)(=O)c3ccc(Cl)cc3)CC2)CC1	tim10-1 inh 40.4 (no result: PfHsp90 set2) | tim10-1 confirm inactive
CCn1c(=N)n(CC(=O)c2ccc(Cl)c(Cl)c2)c2ccccc21	tim10-1 inh 42.0 | tim10-1 confirm inactive
CCc1ccc(CNC(=O)c2cc3c(C)nc4ccccc4c3o2)cc1	tim10-1 inh 43 | tim10-1 confirm inactive
NC(=O)c1ccccc1NC(=O)/C=C/c1ccc(Cl)cc1	none
CCOC(=O)C1CCCN(C(=O)/C=C/c2ccc(Cl)cc2)C1 (stereo not given)	tim10-1 inh 41 | tim10-1 confirm inactive
COc1ccc(Cl)cc1C(=O)Nc1ccc2c(c1)OCO2	tim10-1 inh 46 (no result: PfHsp90 set2) | tim10-1 confirm 35
CCOc1ccccc1C(=O)Nc1ccc2nc3n(c(=O)c2c1)CCCCC3	tim10-1 inh 54.8 | tim10-1 confirm inactive
Cc1ccccc1-n1c(SCC(=O)Nc2ccccc2)nc2nc3c(cc2c1=O)CCCC3	tim10-1 inh 44 | tim10-1 confirm inactive
CCOC(=O)CNC(=O)c1cc(-c2ccccn2)nc2c(C)c(Cl)ccc12	tim10-1 inh 41 (no result: PfHsp90 set2) | tim10-1 confirm inactive
